Screens: PubChem, National Center for Advancing Translational Sciences (NCATS)
12-LOX inh – blocks human arachidonate 12S-lipoxygenase | purified 12hLO, xylenol orange hydroperoxide absorbance | Potency, µM (doses to about 108 µM), actives largely listed as inhibitors | actives 1.1% (n = 580,000)
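Purified human 12hLO at 150 nM in 25 mM Hepes, 0.01% Triton X-100, pH 7.0, preincubated 15 min at room temperature with compound. Reaction started with 40 uM arachidonic acid, 30 min at room temperature. Hydroperoxide measured by Fe-xylenol orange, 573/405 nm absorbance ratio.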
PLK1 PBD block – blocks phosphopeptide binding to human PLK1 polo-box domain; Plk1 PBD binding of FITC phosphopeptide, fluorescence polarization; AID 720504; actives 2.8% (n = 360,000); Potency, µM, usual class: inhibitors; note: series mostly up to about 57 µM; nearly all actives have a fitted effect of over 65% in size
Target sequence (P53350 whole entry, looked up, the tested form may be a part): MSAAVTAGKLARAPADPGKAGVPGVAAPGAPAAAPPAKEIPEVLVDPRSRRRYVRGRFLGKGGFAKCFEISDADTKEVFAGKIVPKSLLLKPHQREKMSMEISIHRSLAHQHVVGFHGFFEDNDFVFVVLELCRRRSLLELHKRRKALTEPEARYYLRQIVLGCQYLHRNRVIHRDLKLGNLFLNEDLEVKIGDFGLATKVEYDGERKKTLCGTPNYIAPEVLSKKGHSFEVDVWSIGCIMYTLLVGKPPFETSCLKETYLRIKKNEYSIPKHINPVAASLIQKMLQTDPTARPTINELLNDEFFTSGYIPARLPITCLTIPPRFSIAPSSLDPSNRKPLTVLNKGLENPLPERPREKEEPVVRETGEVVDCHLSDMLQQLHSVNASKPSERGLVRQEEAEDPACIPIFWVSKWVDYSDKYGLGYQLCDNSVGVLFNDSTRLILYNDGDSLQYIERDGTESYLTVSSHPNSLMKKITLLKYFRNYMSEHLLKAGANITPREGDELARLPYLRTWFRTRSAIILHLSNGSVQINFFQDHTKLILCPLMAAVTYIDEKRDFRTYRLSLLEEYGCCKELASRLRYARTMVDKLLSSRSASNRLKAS
JMJD2A Tudor inh – inhibitors of human JMJD2A Tudor domain; O75164; AlphaScreen JMJD2A-Tudor / H3K4me3 peptide binding; Potency, µM (series often up to 114 µM), hits mostly inhibitors; actives 4.4% (n = 390,000); note: nearly all actives have a fitted effect of over 50% in size
BAZ2B block – blocks human BAZ2B; AlphaScreen BAZ2B-H3K14Ac peptide displacement; AID 504333; Q9UIF8; actives 4.4% (n = 360,000); Potency, µM (titrated, usually from 114 µM), hits mostly inhibitors; note: nearly all actives have a fitted effect of over 60% in size
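Protein-peptide AlphaScreen: BAZ2B 50 nM, b-H3K14Ac 50 nM, 1x PBS pH 7.4 + 0.01% Tween-20. Preincubation 30 min RT; cpd 30 min RT (top 110 uM); beads 20 min RT, light-protected.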
HP1b chromo inh – HP1-beta chromodomain-methylated histone interaction inhibition; AlphaScreen HP1-beta / biotin-H3K9me3 peptide binding; Potency, µM (doses to about 114 µM), usual class: inhibitors; actives 0.56% (n = 390,000); note: nearly all actives have a fitted effect of over 70% in size
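HP1-beta protein (50 nM final) preincubated 30 min at room temperature with biotinylated H3(1-18)K9me3 peptide (50 nM) in PBS pH 7.4, 0.01% Tween-20, then compound added for 30 min. AlphaScreen streptavidin donor/nickel chelate acceptor beads (10 ug/mL final), 30 min dark, luminescence read.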
G9a inh – inhibitors of human histone lysine methyltransferase G9a; Q96KQ7; G9a H3K9 monomethylation, AlphaScreen, 2 h; Potency, µM (top dose mostly 102 µM), usual class: inhibitors; actives 8.8% (n = 350,000); note: nearly all actives have a fitted effect of over 75% in size
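Compounds were preincubated with 20 nM G9a for 15 min, after which biotinylated H3K9 peptide (500 nM) and SAM (20 uM) started a 2 h room-temperature reaction. Monomethylated product was quantified by antibody-based AlphaScreen chemiluminescence.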
Numbers stand for hits; – = inactive; ? = inconclusive; · = no result shown; ! = a repeat was not active; [ ] = another dose, or the depositor's remark. In the library only some 9% were active in any assay of this set; here they are far more common. Calls come from the whole dose curve; as a rule, active = well fitted curve in the direction sought with a large enough effect; inconclusive = small, poorly fitted or top-dose-only effect, or another doubt; inactive = no such curve, though single readings can be large; an effect the other way counts as inactive or inconclusive.

SMILES	12-LOX inh	PLK1 PBD block	JMJD2A Tudor inh	BAZ2B block	HP1b chromo inh	G9a inh
COC(=O)c1ccccc1N/C=C/C(=O)c1ccc(Br)cc1	–	–	–	–	–	–
CC(=O)Nc1ccc(NC(=O)CC2Nc3cccc4cccc(c34)NC2=O)cc1 (configuration not stated)	–	–	–	–	–	–[12.7 µM]
NC(=O)[C@H]1CC2(CC(c3cccc(NC(=O)c4ccccc4)c3)=NO2)CN1C(=O)[C@H]1CCC(=O)N1 (some centres not stated)	–	–	–	–	–	–[12.7 µM]
COC(=O)CCC[N+](C)(C)C	·	·	·	·	·	–[12.7 µM]
Cc1cccc(Cl)c1NC(=O)Cn1c(C)cc2nc3n(c(=O)c21)CCCC3	–	·	·	·	·	·
Cc1nn(Cc2c(Cl)cccc2Cl)c(C)c1NC(=O)CCCn1nc([N+](=O)[O-])c(Cl)c1C	–	–	–	–	–	–
Cc1ccc2c(c1)OC=CC(C(=O)Nc1ccc3oc(=O)ccc3c1)=C2	–	·	·	·	·	·
O=[N+]([O-])c1ccccc1CNc1ccc(F)c(Cl)c1	–	–	?	50µM	–	?
COCCCN1C(=O)C(O)=C(C(=O)c2ccc(C)o2)C1c1cccc(Br)c1 (configuration not stated)	?	–	89µM	–	–	–
N#C/C(N=Nc1ccccc1O)=N\Nc1ccccc1O	?	–	22µM	11µM	16µM	?
COc1ccccc1-n1c(=S)sc2c(=O)n(Cc3ccco3)c(SC)nc21	–	?	?	–	–	12.6µM
CC(=O)Nc1ccc(NC(=O)c2cccc(N(C)C)c2)cc1	–	·	·	·	·	·
COc1ccc(-n2c(O)c(Cc3ccccc3)c(=O)n3nc(-c4ccccc4)c(=O)cc23)cc1	–	–	–	–	–	–
NC(=O)CSc1nc(C2CC2)nc2sc3c(c12)CCCC3	–	–	–	–	–	–
CC1CCC/C(=C\Nc2ccc(O)cc2)C1=O (configuration not stated)	?	–	79µM	·	–	?
Cc1cccc(C)c1-n1cccc1/C=C1\SC(=S)N(c2cccc(C(=O)O)c2)C1=O	44.7µM	?	?	50.1µM	?	?
Cc1cccc(C(=O)NC(=S)Nc2ccc(Cc3ccncc3)cc2)c1	45µM	?	?	?	–	32µM
N#Cc1nc(-c2cccc3ccccc23)oc1NCc1ccc2c(c1)OCO2	32µM	·	·	·	·	·
CCOC(=O)c1c(CN2CCCCC2C)oc2ccc(OC)cc12 (configuration not stated)	–	–	–	–	–	?
CC1=C([N+](=O)[O-])C(c2ccc(Cl)cc2)NC(=O)N1C (configuration not stated)	–	3µM	20µM	–	–	·
N#Cc1nc(Cc2ccccc2)oc1NCCN1CCOCC1	–	–	–	–	–	?
CCCCCCCc1ccc(-c2ccc(O)cc2)nc1	?	24µM	–[11.4 µM]	–	?	–
CCOC(=O)C1CCNC(=O)C1=O (configuration not stated)	–	–	–	·	–	·
O=C(CCn1c(=O)c2cccn2c2cccnc21)N1CCN(c2cccc(Cl)c2)CC1	?	3.4µM	16µM!	–	–	?
CCN(CC)c1ccc(C=Nc2ccc(Nc3ccccc3)cc2)cc1	20µM	·	·	·	·	·
SMILES	12-LOX inh	PLK1 PBD block	JMJD2A Tudor inh	BAZ2B block	HP1b chromo inh	G9a inh
COC(=O)c1ccccc1NC(=O)CC(=O)Nc1ccccc1C(=O)OC	–	–	–	–	–	–[2.33 µM]
CC(C)CCN(C(=O)C1CSC2(C)CCC(=O)N12)c1c(N)n(Cc2ccccc2)c(=O)[nH]c1=O (configuration not stated)	–	–	–	?	–	28µM
Cc1ccc(S(=O)(=O)N2[C@@H](c3ccc(Cl)cc3)C(C(=O)O)=CC[C@H]2c2cccc(Cl)c2)cc1	–	24µM	–	–	–	–[2.33 µM]
CCc1ccc(C(=O)c2cn(CC(=O)Nc3ccc4c(c3)OCCO4)c3ccc(CC)cc3c2=O)cc1	–	·	–	79µM	–	–
O=C(Nc1ccc(S(=O)(=O)Nc2nccs2)cc1)c1ccncc1	–	–	·	·	·	·
CCc1ccccc1NC(=O)c1cc(-c2ccco2)on1	–	–	–	–	–	39.8µM
O=C(Nc1nc(NC(=O)c2ccco2)n(-c2ccccc2)n1)c1ccccc1	–	–	–	45µM	–	–[12.7 µM]
CC(=O)c1cc(-c2ccccc2)n(CC(=O)N2CCCC2)c1C	–	–	–	56.2µM	–	?
CC(=O)c1ccc(OCCCC(=O)NC2CCCCC2C)cc1 (configuration not stated)	–	–	–	–	–	–
O=C(c1ccc2c(c1)OCO2)N1CCC(c2nc3c(nnn3Cc3cccc(Cl)c3)c(=O)[nH]2)CC1	13µM	·	·	·	·	·
CC(C)c1ccc(NS(=O)(=O)c2cccc3cccnc23)cc1	–	–	–	–	–	–
COc1cccc(NC(=O)Nc2ccc(Cc3ccncc3)cc2)c1	–	–	–	–	–	–
Cc1ccc2nc(SC(C)C(=O)N3CCCC3)[nH]c2c1 (configuration not stated)	–	–	–	–	–	28µM
NC(=O)C1CCN(S(=O)(=O)Cc2c(F)cccc2Cl)CC1	–	·	·	·	·	·
COc1ccc(Cl)cc1C(=O)NC1CCCN(c2cc(-c3ccccc3)[nH]n2)C1 (configuration not stated)	–	·	·	·	·	·
CCCCn1c(N)c(N(CCOC)C(=O)c2cc(-c3ccc(F)cc3)nc3ccccc23)c(=O)[nH]c1=O	?	–	–	–	–	45µM
CC(C)(C)OC(=O)N[C@@H](Cc1ccccc1)c1nnc(S(=O)(=O)Cc2cccc(F)c2)o1	·	6µM	–	–	–	35µM
Cc1cccc(C)c1NC(=O)C1CCCN1S(=O)(=O)c1ccc(-c2ccc(=O)[nH]n2)s1 (configuration not stated)	–	12µM	?	–	–	–
O=c1n(-c2ccc(Cl)cc2)nc2n1CCN(Cc1ccc(F)cc1)C2	–[6.33 µM]	·	·	·	·	·
Cc1ccccc1CNC(=O)/C=C\C(=O)O	?	–	–	–	–	–
COc1cccc(NC(=S)NN=C2CCCCCC2)c1	?	–	?	56µM	–	10µM
CCOC(=O)Cc1c(C)[nH]n(-c2ccccc2)c1=O	–	–	–	–	–	–
N#Cc1c(NC(=O)c2ccco2)sc2c1CCC2	–	29.9µM	50.1µM	–	?	89.1µM
COc1ccc(OC)c2sc(N(CCCN(C)C)C(=O)c3ccc(S(=O)(=O)N4CCc5ccccc5C4)cc3)nc12	·	·	·	–	·	8.9µM
CCOc1ccccc1NC(=O)C(NCCc1ccc(OC)cc1)c1ccccc1 (configuration not stated)	–	–	–	50µM	–	·
Cc1cccc(N2C(=O)c3cccc4c(N(C)CCO)ccc(c34)C2=O)c1	·	11µM	–	·	–	–
